# Screening data as filed in PubChem.
# aSyn 5UTR act: Activators via SNCA 5'UTR binding, MLPCN | alpha-synuclein 5'UTR reporter, activators screen | activity score, % (tested at 7.5 µM), hits read low | 7.1% of 300,000 active | AID 1814; in the data active means activity score below about -60%
# * marks the source's active call; other numbers are inactive results. Not all results are given here.
SMILES,aSyn 5UTR act
Cc1ccnc(N(C(=O)Nc2ccccc2)C2=NCC(C)(C)S2)c1,-165*
CSc1ccc(C2N=C(c3ccccc3)NO2)cc1 (centres undefined),-128*
CS(=O)(=O)N(CC(=O)Nc1ccccc1C(=O)NCCc1ccccc1)c1ccc2c(c1)OCCO2,-153*
Cc1ccc(NC(=O)c2cccc3ccccc23)cc1,-91*
O=C(c1ccco1)N1CCN(Cc2c(Cl)cccc2Cl)CC1,-85*
O=C(c1cc2ccccc2o1)N1CCCCCC1,-64*
O=[N+]([O-])c1ccc(O)c(-c2cc(C(F)(F)F)nc(-c3ccccc3)n2)c1,90
Cc1cccc(NC(=O)CSc2nccn2Cc2ccco2)c1C,-81*
COc1cccc(C2=NOC(C(=O)N3CCOCC3)C2)c1 (centres undefined),-101*
Oc1c(C(c2ccccc2Cl)N2CCCC2)ccc2cccnc12 (centres undefined),97
COc1ccc(OC)c(/C=C2\SC(=S)N(Cc3cccnc3)C2=O)c1,-62*
O=c1nc(Nc2ccc(OCc3ccccc3)cc2)sc2ncccc12,-96*
CCOc1ccc(-c2nnc(N(CC)C(=O)C3CCC3)s2)cc1,-102*
O=C(/C=C/c1ccc(Br)cc1)NC(=O)c1ccccc1O,-162*
Cc1ccnc(NC(=O)c2ccc(S(=O)(=O)N3CCCCCC3)cc2)c1,-119*
Cc1ccc(C)c(NC(=O)N2CCc3ccccc3C2)c1,-67*
Cc1c(C(=O)NCc2cccnc2)sc2nc(-c3ccc(F)cc3)cn12,-144*
O=C(Nc1ccccc1)N(CCCN1CCOCC1)Cc1ccccc1F,-84*
CCN(CC)c1ccc(/C=C2/SC(=O)N(C(C)C)C2=O)o1,-175*
CSc1ccc(C2NN=C(c3ccccc3)S2)cc1 (centres undefined),68
O=C(Nc1cccc(O)c1)c1ccc([N+](=O)[O-])cc1Cl,-86*
Cc1cc2nc(-c3ccc(SCC(=O)N4CCN(C(=O)c5ccco5)CC4)nc3)[nH]c2cc1C,-88*
C=C(C)C1CC=C(C)/C(=N/NC(=O)c2cccs2)C1 (centres undefined),-124*
CCc1cc2c(=O)[nH]c(-c3ccccn3)nc2s1,59
COc1ccc2nc(NC3=NCCC3)sc2c1,-179*
SMILES,aSyn 5UTR act
Nc1[nH]n(-c2ccccc2)c(=O)c1N=Nc1ccc2c(c1)OCO2,-205*
CCCc1ccc(-c2cc(C(=O)Nc3ccc([N+](=O)[O-])cn3)c3ccccc3n2)cc1,-90*
CC1=CC(=C2C(=O)c3ccccc3C2=O)C=C(C)N1C,-132*
COc1ccc(C2=NN(c3ccccc3)C(c3ccc(OC)c(OC)c3)C2)cc1 (centres undefined),-76*
CC(=O)Nc1ccc2nc(-c3ccc(Br)o3)[nH]c2c1,-127*
Cn1c(=O)c2nc(-c3ccc(Cl)cc3Cl)oc2c2ccccc21,-72*
CN1CCN(/N=C/c2ccc(N(c3ccccc3)c3ccccc3)cc2)CC1,71
O=C(NCc1ccco1)c1sc2cc(Cl)ccc2c1Cl,-66*
CC1CCN(S(=O)(=O)c2ccc(C(=O)Nc3nnc(-c4ccco4)o3)cc2)CC1,61
COc1cc(C)ccc1OCc1cc(C(=O)N2CCN(C3CCCCC3)CC2)no1,-99*
CCn1c(C)c(/C=N/Nc2nc3ccccc3s2)c2ccccc21,-170*
O=C(Nc1cccc([N+](=O)[O-])c1)c1ccn[nH]1,-106*
Cc1ccc(C)c(NC(=S)NNC(=O)c2csc(C)c2C)c1,-92*
Clc1ccccc1-c1nc(-c2cccnc2)no1,-104*
CCOc1cc(CNc2ccc3c(c2)OCCO3)cc(Br)c1OC,95
c1ccc2c(Oc3ccc4c(c3)OCO4)nncc2c1,-71*
Cc1cc(C)cc(NC(=O)C(=O)NCCCN2CCCC2=O)c1,-106*
COc1ccccc1OCCNC(=O)c1cc(F)c(F)cc1Cl,-76*
COc1ccccc1Oc1nnnn1-c1ccc(C(N)=O)cc1,-71*
O=C(Nc1ccc2oc(-c3cccc4ccccc34)nc2c1)c1ncn[nH]1,-184*
CC(C)c1ccc(CNc2ncccn2)cc1,-128*
COc1cccc2sc(N(CCCN(C)C)C(=O)c3ccc(S(=O)(=O)N4CCCc5ccccc54)cc3)nc12,64
O=C(c1cc(-c2ccc(Cl)c(Cl)c2)on1)N1CCCCCC1,-198*
Cc1ccc(NC(=O)c2ccc(Cl)cc2Cl)cc1O,-170*
O=C(Nc1ccc(C(=O)N2CCCC2)cc1)c1ccccc1F,-65*
SMILES,aSyn 5UTR act
Cc1ccc2c(c1)COc1c3ccc(C(=O)N[C@@H](C)CO)cc3nn1-2,-154*
Cc1cc(NC(=O)c2ccccc2)ncc1NC(=O)c1ccco1,-115*
Oc1ccccc1-c1nnc(COc2ccccc2)o1,-88*
Cn1ccsc1=NC(=O)c1ccc(CS(C)(=O)=O)cc1,-66*
CC(C)CCn1c(SCCc2ccccc2)nc2c1c(=O)[nH]c(=O)n2C,53
Cc1cc(C(=O)N/N=C/c2cc(Br)cc(Br)c2OC(=O)c2cccc(F)c2)n[nH]1,70
Cc1[nH]n(-c2ccccc2)c(=O)c1C=NCc1ccco1,-114*
Cc1ccc(-c2nc(-c3ccccn3)no2)cc1,99
CCn1ccnc1CN(C)C(=O)c1cc(COc2ccccc2SC)on1,-101*
O=C(c1cc(-c2ccc(Br)cc2)on1)N1CCCC1,-109*
COc1ccccc1NC(=O)c1ccc2c(c1)OCO2,-125*
CCOc1ccc2nc(NC(=O)c3ccc(OCC4CCCO4)cc3)sc2c1 (centres undefined),-99*
COc1cc(/C=N/Nc2nc(N3CCCC3)nc(N3CCCC3)n2)ccc1OCc1ccccc1F,-72*
O=C(Nc1ccc2c(c1)Cc1ccccc1-2)c1ccc(Br)o1,-94*
CCN(CC)c1ccc(C(=O)Nn2cnc3ccccc3c2=O)cc1,-92*
COc1ccc(C(=O)Nc2nnc(SCC(=O)NC3CCCC3)s2)c(OC)c1,58
Oc1cc(NCc2cccnc2)ccc1-c1nc2ccccc2o1,-100*
O=C(N/N=C/c1cc2c(cc1Br)OCO2)c1ccccn1,-186*
Cc1ccc(NC(=O)c2cc3ccccc3o2)cc1Cl,-270*
Cc1ccc(O)c(C(=O)/C=C/c2ccc3c(c2)OCCO3)c1,-82*
COc1ccc2nc(NCc3cccnc3)sc2c1,-75*
CCn1cnc2cc(NCc3nc4ccccc4n3Cc3ccccc3)ccc21,-138*
CCOc1cccc(C(=O)Nc2nccs2)c1,-173*
Cc1ccc(/C=N/N2CCN(c3ccccn3)CC2)cc1,-105*
COc1cc(/C=N/OCC(=O)NC2CCCCC2)ccc1OCc1ccccc1,-97*
SMILES,aSyn 5UTR act
O=C(Oc1ccc(N2C(=O)CCC2=O)cc1)c1ccccc1Cl,59
Fc1ccc(CSc2nnc(-c3cccnc3)o2)cc1,-65*
O=C(N/N=C/c1ccc(OCc2ccccc2)cc1)c1cccs1,-116*
COc1ccc(-c2nnc(SCc3ccccc3F)o2)cc1OC,-66*
CCOc1cc(C2NN=C(c3ccccc3)S2)ccc1OCc1ccccc1Cl (centres undefined),-132*
c1ccc(-n2cnc3cc(NCc4ccco4)ccc32)cc1,-161*
CCOC(=O)Nc1cc(Br)c2c(c1)OCCO2,-68*
Brc1ccc2nc(N3CCN(c4ccccc4)CC3)sc2c1,-143*
CN(C(=O)c1ccc(NC(=O)c2ccco2)cc1)c1ccccc1,-76*
CC(C)c1ccc(-c2cc(C(=O)NN3CCN(C)CC3)c3ccccc3n2)cc1,-117*
CCc1ccc(NC(=O)CCC(=O)Nc2nnc(C(F)(F)F)s2)cc1,-73*
